Compound activity as filed in PubChem BioAssay.
Many of the other results were omitted from the sample, so hits are more common in it than they were.
AmpC inh no detg: qHTS Inhibitors of AmpC Beta-Lactamase (assay without detergent); AmpC nitrocefin hydrolysis, absorbance 480 nm, 0.0001% Triton; Potency, µM (doses to about 57.1 µM), hits mostly inhibitors; actives 0.52% (n = 330,000); AID 485341, 2010; also: nearly all actives have a fitted effect of over 20% in size
Target sequence (P00811 whole entry, looked up): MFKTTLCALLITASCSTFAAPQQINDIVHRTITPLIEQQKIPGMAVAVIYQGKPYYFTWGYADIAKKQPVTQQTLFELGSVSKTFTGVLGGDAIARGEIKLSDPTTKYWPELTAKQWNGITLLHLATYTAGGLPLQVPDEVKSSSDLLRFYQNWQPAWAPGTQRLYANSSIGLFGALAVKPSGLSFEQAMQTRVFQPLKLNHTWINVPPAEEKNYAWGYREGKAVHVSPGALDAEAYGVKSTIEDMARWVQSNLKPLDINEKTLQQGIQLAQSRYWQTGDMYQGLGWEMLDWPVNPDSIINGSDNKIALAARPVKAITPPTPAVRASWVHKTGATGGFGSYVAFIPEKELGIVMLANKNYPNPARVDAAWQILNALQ
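20 mM phosphate pH 7.0 + 0.01% (detergent screen) or 0.0001% Triton X-100; 5.3 nM AmpC reagent; cpd preinc 15 min RT; nitrocefin (800 uM stock) to start; A480 q20 s × 4 min; Activity was normalised to no-enzyme and no-compound control wells.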
SARS PLpro yeast: qHTS of Yeast-based Assay for SARS-CoV PLP. Potency, µM (top dose mostly 32.9 µM), usual class: activators. actives 0.19% (n = 330,000). S. cerevisiae expressing SARS-CoV PLpro, growth rescue; calls by dose curve; also: nearly all actives have a fitted effect of over 55% in size
AmpC inh detg: qHTS Inhibitors of AmpC Beta-Lactamase (assay with detergent); P00811; AmpC hydrolysis of nitrocefin, absorbance 480 nm, 0.01% Triton; Potency, µM (series often up to 114 µM), most hits filed as inhibitors; actives 0.041% (n = 370,000); also: nearly all actives have a fitted effect of over 25% in size
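20 mM phosphate pH 7.0 + 0.01% (detergent screen) or 0.0001% Triton X-100; 5.3 nM AmpC reagent; cpd preinc 15 min RT; nitrocefin (800 uM stock) to start; A480 q20 s × 4 min; Activity was normalised to no-enzyme and no-compound control wells.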
Cycloheximide cs: Cycloheximide Counterscreen for Small Molecule Inhibitors of Shiga Toxin. cell reporter, cycloheximide protein synthesis inhibition counterscreen. actives 12% (n = 300,000). max response, %; in the data active = max response mostly above about 13%, no sharp cut-off; inactive = mostly below about 14%; also: read at 38.3 µM for the half of the compounds with a filed dose
Shiga inhibitor: A qHTS for Small Molecule Inhibitors of Shiga Toxin; AID 2315, 2010; Vero cells, Shiga toxin protein synthesis inhibition reporter; actives 9.2% (n = 290,000); inhibition, % at 38.7 µM; in the data active = inhibition mostly above about 28%, no sharp cut-off; inactive = mostly below about 43%
AMA1-RON2 inh: qHTS for Inhibitors of AMA1-RON; Towards Development of Antimalarial Drug Lead: Primary Screen | Potency, µM (highest dose often 58.2 µM), hits mostly inhibitors | Plasmodium falciparum AMA1 (3D7) - RON2 peptide interaction | AlphaScreen AMA1-biotinylated RON2 peptide binding | actives 0.2% (n = 360,000); also: nearly all actives have a fitted effect of over 45% in size
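AMA1 (3D7) with his tag at 25 nM final met compounds first, then biotinylated RON2 peptide at 25 nM; detection used donor plus acceptor beads, 10 µg/mL apiece, read by AlphaScreen after 30 min at room temperature.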
Large screens that a line does not name were inactive. Unless noted, calls follow the shape of the dose curve; as a rule, active = well fitted curve in the direction sought with a large enough effect; inconclusive = small, poorly fitted or top-dose-only effect, or another doubt; inactive = no such curve, though single readings can be large; an effect the other way counts as inactive or inconclusive.

CC(=O)c1ccc(S(=O)(=O)N(Cc2cc3cc4c(cc3[nH]c2=O)OCCO4)CC2CCCO2)cc1 (centres undefined)	Cycloheximide cs 37, Shiga inhibitor 93
COC(=O)CSc1nc2cc(OC)ccc2cc1C#N	Cycloheximide cs 53.0, Shiga inhibitor 68.0
COc1ccc(CN2CCC(N3CC(C)OC(C)C3)CC2)c(OC)c1OC (centres undefined)	AmpC inh detg inconclusive, AMA1-RON2 inh 12.6µM
CCc1cccc(NC(=O)CSc2ncc3c(n2)-c2ccccc2N(CC)S3(=O)=O)c1	none (no result: AmpC inh no detg, SARS PLpro yeast, Cycloheximide cs, Shiga inhibitor, AMA1-RON2 inh)
COC(=O)c1nnn(Cc2ccccc2)c1N	none
Nc1nc(-c2cccc(Br)c2)cs1	Cycloheximide cs 46, Shiga inhibitor 82
Cc1ccc(NC(=O)CSc2ccccc2NC(=O)c2ccccc2Cl)cc1Cl	AmpC inh no detg inconclusive, Cycloheximide cs 18
O=C(Cc1c(O)c2ccccc2[nH]c1=O)NCc1ccccc1F	Cycloheximide cs 60, Shiga inhibitor 94
CCc1ccc(CN(C)CC(=O)Nc2ccc3c(c2)CCC3)cc1	none
O=C(OCc1ccccc1)c1cccnc1Cl	none
CCC(CO)Nc1ncnc2c1cnn2-c1ccc(Cl)cc1 (centres undefined)	Cycloheximide cs 39.8
O=C(c1ccccc1)N1CCN(CC#Cc2ccccc2)CC1	AmpC inh detg inconclusive, Cycloheximide cs 29, Shiga inhibitor 82
Cc1ccc(NC(=O)c2cc(C(C)(C)C)nn2Cc2ccccc2)cc1	Cycloheximide cs 12
N/C(=N\NS(=O)(=O)c1cc(C(F)(F)F)cc(C(F)(F)F)c1)c1ccccn1	none
FC(F)(F)c1ccccc1-n1c(-c2ccco2)n[nH]c1=S	Cycloheximide cs 21, Shiga inhibitor 30
NC(=O)c1c(NC(=O)c2cccnc2Cl)sc2c1CCCC2	none
O=C(COC(=O)c1ccco1)NCc1ccccc1Cl	Cycloheximide cs 32, Shiga inhibitor 86
C/C(=N\NC(=O)COc1cc(C)cc(C)c1)c1ccc(N2CCOCC2)cc1	none
COc1ccc(C(=O)Nn2c(C)nnc2-n2nc(C)cc2C)cc1OC	SARS PLpro yeast inconclusive
Cc1nc2ccc(C(=O)N/N=C/c3cc([N+](=O)[O-])ccc3O)cc2[nH]1	none
Brc1ccc(-c2nc3ccccc3s2)s1	SARS PLpro yeast inconclusive, Cycloheximide cs 48, Shiga inhibitor 96
O=C(NCc1ccco1)c1cc(-c2ccc(Cl)cc2)on1	Cycloheximide cs 20
COc1ccc(C(=O)Nc2ccncc2)c(OC)c1	none
COc1ccc2cc3cc(C(=O)Nc4cc(OC)c(OC)c(OC)c4)oc3nc2c1	none
Cc1ncn(-c2ccc(C(=O)Oc3ccccc3)cn2)n1	AmpC inh detg inconclusive
Cc1c(/C(O)=C2/C(=O)C(=O)N(Cc3cccnc3)C2c2ccccn2)cnn1-c1ccccc1 (centres undefined)	Cycloheximide cs 34
Cc1nn(-c2ccccc2)c(Cl)c1/C=N/NC(=O)c1ccc(NS(=O)(=O)c2cccs2)cc1	AmpC inh no detg inconclusive, Cycloheximide cs 20 (no result: AMA1-RON2 inh)
O=C(Nc1ccc2oc(-c3cccnc3)nc2c1)c1ccco1	Cycloheximide cs 36
Cc1cccc(NC(=S)N2CCn3cccc3C2c2cccnc2)c1 (centres undefined)	none
O=C(c1cccc(Oc2ccccc2)c1)N1CCOCC1	AmpC inh detg inconclusive
CCN(CC)CCCn1c2c(c(SCC(=O)Nc3cccc4ccccc34)nc1=O)CCC2	none (no result: Cycloheximide cs, Shiga inhibitor)
C/C(=N\Nc1nncc2ccccc12)c1ccc(C(C)(C)C)cc1	Cycloheximide cs 42, Shiga inhibitor 98
O=C(CN1C(=O)c2ccccc2C1=O)NCCc1c[nH]c2ccccc12	none
Cc1cc(C)nc(SCc2nc3ncccn3c2Br)n1	AmpC inh detg inconclusive
Fc1cccc(F)c1CSc1nc2ccccc2[nH]1	AmpC inh detg inconclusive, Cycloheximide cs 37, Shiga inhibitor 111
Clc1ccccc1-c1ncc(-c2ccccc2)o1	Cycloheximide cs 26 (no result: Shiga inhibitor)
Oc1ccc2ccccc2c1/C=N/Nc1nnc(-c2ncc[nH]2)c2ccccc12	SARS PLpro yeast inconclusive, Cycloheximide cs 48
Cc1cccnc1NC(=O)Nc1ccc(Cl)cc1	AmpC inh detg inconclusive, Cycloheximide cs 25 (no result: Shiga inhibitor)
Cc1cc(C)c(C(=O)OCC(=O)NCc2cccs2)c(C)c1	none
O=C(/C=C/c1c(F)cccc1Cl)Nc1ccc(S(=O)(=O)Nc2ncccn2)cc1	none
O=C1SC(Cc2ccccc2)C(=O)N1c1ccccc1 (centres undefined)	none
CSCCC(NC(=O)c1ccco1)C(=O)OCC(=O)N(Cc1ccccc1)C(C)(C)C (centres undefined)	none (no result: Cycloheximide cs, Shiga inhibitor)
Cn1nc(C(=O)OCC(=O)c2ccccc2)c2ccccc2c1=O	none (no result: AmpC inh detg, Cycloheximide cs, Shiga inhibitor)
Nc1nnc(CC(=O)N/N=C/c2cccc(OCCOc3ccccc3)c2)s1	Cycloheximide cs 41, Shiga inhibitor 69
CC(=O)NNC(=O)CCn1nnc(-c2ccc(Cl)cc2)n1	none
Cc1cccc(SCC(=O)Nc2ccc3c(c2)OCCO3)c1	Cycloheximide cs 39, Shiga inhibitor 102
O=C(N/N=C/c1ccco1)c1cc(-c2ccccc2)nc2ccccc12	AmpC inh no detg inconclusive, SARS PLpro yeast inconclusive
CCc1ccc2oc(C(=O)Nc3cccnc3)c(C)c2c1	Cycloheximide cs 58, Shiga inhibitor 66
COc1ccc(NC(=O)c2cccnc2NCCc2ccccc2)cc1	none
Cc1nc(SCc2ccc(F)cc2)n[nH]1	none
O=C1/C(=C\c2cccnc2)CCc2ccccc21	Cycloheximide cs 29
CCc1ccc(C(=O)CSc2nc3ccccc3c(=O)[nH]2)cc1	Cycloheximide cs 14
COc1cc(CNc2ccc3[nH]c(=O)[nH]c3c2)ccc1OCc1ccccc1Cl	AmpC inh detg inconclusive
O=c1c2ccccc2cnn1Cc1n[nH]c(=S)n1-c1ccc(Cl)cc1	AmpC inh detg inconclusive, Cycloheximide cs 72.4, Shiga inhibitor 51.9
Cc1ccc(C)c(NC(=O)CSc2nccn2Cc2ccco2)c1	Cycloheximide cs 24, Shiga inhibitor 54
COCCc1ncc(CN2CCCCC2C(=O)Nc2ccc(Oc3ccccc3)nc2)cn1 (centres undefined)	none
CCn1ncc(Br)c1C(=O)Nc1ccc(OC(F)(F)F)cc1	none
COc1ccc2[nH]c3c(c2c1)CCN1C(=O)C(CC(=O)NCc2cccc(C(F)(F)F)c2)C[C@H](C(=O)N(C(C)C)C(C)C)[C@@]31C (some centres undefined)	none (no result: AmpC inh detg, Cycloheximide cs, Shiga inhibitor)
CCOC(=O)C(=O)N1CCC(C(=O)OCC)CC1	Cycloheximide cs 28
COc1ccc(N2Cc3ccccc3/C2=N\C(=O)Nc2ccccc2)cc1	Cycloheximide cs 23
O=C(NC(=S)NCc1ccco1)c1cccc(Cl)c1	none (no result: AMA1-RON2 inh)
O=C(Nc1ccccc1)Nc1ccc(F)cc1F	Cycloheximide cs 39.8, Shiga inhibitor 96.4
